Test results reported in the supplement of paper PMC6555819.

Key:
Assay in all cases: PBM binding z-score (relative to random genomic background probes); higher = stronger binding; sequences stand for … in GC…GCGATTGACAGCGTAGAATGAAGG
[1] = tested on: PPARg:RXRa DBDmut IVT, anti-RXR (DBD mutation: RXRa K156A/R161A, NR concentration 270 nM, RXRa partner concentration 90 nM)
How it was run: (§1)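 Binding z-scores take random background probes as their reference. They come from custom Agilent 4×180K protein-binding microarrays incubated 1 h with ligand-free nuclear receptor dimers, with antibodies against each partner (one per run) detecting binding. Scanned fluorescence was regression-normalized.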

[2] = tested on: PPARg:RXRa IVT, anti-PPARg (NR concentration 270 nM, RXRa partner concentration 90 nM)
How it was run: as §1

[3] = tested on: PPARg DBDmut:RXRa IVT, anti-PPARg (DBD mutation: PPARg1 K132A/R137A, NR concentration 270 nM, RXRa partner concentration 90 nM)
How it was run: as §1

[4] = tested on: PPARg DBDmut IVT, anti-PPARg (DBD mutation: PPARg1 K132A/R137A, NR concentration 270 nM)
How it was run: as §1

[5] = tested on: PPARg homodimer (NR concentration 180 nM)
How it was run: as §1

[6] = tested on: PXR:RXRa (NR concentration 270 nM, RXRa partner concentration 90 nM)
How it was run: as §1

[7] = tested on: PXR homodimer (NR concentration 270 nM)
How it was run: as §1

[8] = tested on: RARa:RXR (NR concentration 270 nM, RXRa partner concentration 90 nM)
How it was run: as §1

[9] = tested on: RARa homodimer (NR concentration 270 nM)
How it was run: as §1

[10] = tested on: RARb:RXRa (NR concentration 270 nM, RXRa partner concentration 90 nM)
How it was run: as §1

Sequence	PBM binding z-score [1]	PBM binding z-score [2]	PBM binding z-score [3]	PBM binding z-score [4]	PBM binding z-score [5]	PBM binding z-score [6]	PBM binding z-score [7]	PBM binding z-score [8]	PBM binding z-score [9]	PBM binding z-score [10]
ACAGACAGGTGATGAAGATAACTCAGGCTATCAT	-0.0309	0.209	0.00107	0.948	0.0066	-0.435	0.0307	-0.227	0.47	0.0491
GCTATTAGTTGAAAGGGCACCCGAATGATTCTCG	0.791	0.951	-0.101	0.368	1.05	0.72	0.405	1.28	0.468	1.72
CCGACTGGGGCGTAAGGTTACCATAAGCCAGCCC	0.446	0.275	-1.37	-0.827	0.0631	0.213	-0.391	0.883	-0.676	1
TGACCAAGGTGAAGGTCGTTGATCCCTCTGTAGA	1.27	2.71	-0.305	-0.387	0.818	1.26	-0.313	1.8	-0.922	2.11
CGCCCAAGGTCAAAGGTCAGTGAAGAGATGACGG	3.58	5.36	0.645	0.0371	3.28	7.03	1.41	8.49	1.99	6.04
ACTAGTTGGTCAGCTGCGGTCACACACAATTCGG	1.11	1.54	0.929	0.572	0.275	1.27	0.281	1.42	0.564	2.26
TGAATAAGGTTATAAGATCAGGGAACGTTGCAAA	0.667	1.08	1.27	0.778	0.811	0.858	-0.117	1.6	0.729	1.67
ATCGAAAGGTCGAGGTAAGTATAGAGAAAGGGAA	0.0665	1.66	1.14	1.3	1.24	2.31	0.464	3.24	1.21	4.06
GCTAGCAGGCCATTCGGGTCACTCAATGACGGGC	1.31	1.58	-0.52	-0.659	0.0772	1.83	1.45	1.71	-0.872	1.96
GGAACGATGGCAAAGTTGATAGCATCTGTCGACG	-0.422	-0.327	0.0385	-1.16	-0.819	-0.402	-0.23	-0.727	-1.19	-0.325
AGCGAAAGGTCGACGAGGTGAGTATACACCGTTT	0.519	1.89	0.248	0.154	1.07	2.86	0.276	3.47	-0.0264	3.84
CGATCTAGGTCATTGACAGGACAGTGAATAGTAA	7.84	7.9	1.48	1.96	1.92	1.64	0.255	2.35	0.361	3.61
TCTTGTAGATCAATAGAGGTTAAGCAAGTGCGCT	1.66	1.19	0.792	-0.371	0.43	3.72	0.269	1.89	0.018	0.837
AGTCAAAGTTCAGGACTAGGTAACGTAAAGCACG	0.593	3.09	0.657	0.484	1.73	2.41	1.04	2.4	1.11	4.13
TCGAGTAGGTTACCAATGGGGCTTTCAGCTTTCT	3.39	2.45	-0.964	0.0286	-0.411	-0.0679	-0.767	-0.0921	-1.47	0.762
CCTACTGGTCCAAAAAGGTCATTGATGCCGATAA	0.397	1.54	0.257	0.0096	3.82	5.11	5.49	4.95	2.48	3.94
ATATGTATGTTACATCCGGGTCATTCAGGCTATG	3.22	3.46	1.61	1.67	1.16	2.54	1.37	2.59	0.761	1.52
GCTTCTAGGTCAGGTTGGTCAGCTAACGGGTACG	6.57	5.9	1.46	0.392	1.61	0.562	0.241	1.26	0.169	3.53
CGAACGAGGGCATAAGTTGATAGCAAATGCCGAT	2.66	1.67	-0.0137	-0.0553	0.0801	0.19	0.226	0.129	-0.269	1.58
CCTGCTAGGTCATGTTCAGCTAATCTACAGTATG	4.06	2.94	-0.127	0.556	1.51	1.07	-0.338	1.53	-0.173	3.63
TCTTGTAGATCAATAGAGGTTAAGGAAGTGCGCT	1.91	0.959	0.906	0.773	0.732	2.58	0.412	1.96	0.894	1.04
CAGCCTAGGTCAGGGCCAGTATCGGAGGAACGTT	1.72	1.55	-1.42	-1.35	0.632	0.107	-1.08	0.761	-0.159	3.54
CCAGACAGGTGAAACGTAACTCAGTCTGGTACGC	2.48	0.769	-0.823	-0.558	0.378	-0.325	-0.322	0.0493	0.128	0.621
TCAGACAGGTGAAGGTATCTCAGGTACGCAGTCG	2.51	0.967	-0.232	0.111	0.602	0.375	0.13	0.509	0.153	1.08
